Reference: PubChem BioAssay (NCI)
This is part of a sample that, as a whole, favours compounds with a hit. Of some 79,000 tested, about 15% had one in any assay. Activity calls are given as the source filed them. Rule as the data show it: active = growth inhibition above about 70%; inactive = the rest.

What was measured:
[1] = NCI Yeast Anticancer Drug Screen. Data for the rad50 strain (AID 155);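 also: 0% = growth of vehicle-only cultures of the same strain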; settings: S. cerevisiae rad50 strain growth inhibition; at 50.0 µM; active compounds read high
Summary of the method: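 Vehicle-treated cultures provide the reference for the growth inhibition reported for compound-exposed, repair-deficient yeast.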

[2] = NCI Yeast Anticancer Drug Screen. Data for the mec2-1 strain (AID 157); settings: S. cerevisiae mec2-1 strain, at 50.0 µM, active compounds read high
Summary of the method: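 Using mec2-1 yeast: add compound, measure growth, express inhibition versus vehicle-treated cultures.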

[3] = NCI Yeast Anticancer Drug Screen. Data for the sgs1 mgt1 strain (AID 161);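 also: 0% = growth of cultures given vehicle only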; settings: S. cerevisiae sgs1 mgt1 strain, at 50.0 µM, active compounds read high
Summary of the method: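 This yeast growth screen uses a strain with defined DNA-repair lesions; compound-treated growth is compared with vehicle-treated growth.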

[4] = NCI Yeast Anticancer Drug Screen. Data for the cln2 rad14 strain (AID 165);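 also: 0% = growth equal to vehicle treated cultures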; settings: S. cerevisiae cln2 rad14 strain, at 50.0 µM, active compounds read high
Summary of the method: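 Yeast strain cln2 rad14, bearing defects in cell cycle control and DNA repair, serves as the test system; values reflect growth inhibition compared with vehicle.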

[5] = NCI Yeast Anticancer Drug Screen. Data for the bub3 strain (AID 167); settings: S. cerevisiae bub3 mutant strain, at 50.0 µM, active compounds read high
Summary of the method: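 Mutant yeast screening strain plus compound; vehicle-treated cultures serve as the 0% inhibition reference.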

[6] = NCI Yeast Anticancer Drug Screen. Data for the mlh1 rad18 strain (AID 175); settings: S. cerevisiae mlh1 rad18 strain growth inhibition; at 50.0 µM; active compounds read high
Summary of the method: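 Steps: expose repair-defective yeast to compound; measure growth; express inhibition against vehicle-treated controls.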

Measured: growth inhibition

COc1ccc(NC(=O)Oc2ccc3c(C)cc(=O)oc3c2)c(OC)c1 (tested in a mixture with another compound)
inactive: [1] -3.7% | [2] -6.2% | [3] -22.6% | [4] -19.7% | [5] 1.8% | [6] 12.3%

COc1ccc(C23OCN(c4ccccc4)C2(c2ccc(OC)cc2)c2ccccc2N3C)cc1 (configuration not stated)
inactive: [1] 4.15% | [2] -6.85% | [3] -25.4% | [4] -0.25% | [5] -2.25% | [6] 11.3%

C1=CC2C3CSCC3C1C1CC21 (configuration not stated)
inactive: [1] 7.95% | [2] -7.85% | [3] -4.4% | [4] -35.1% | [5] -17% | [6] -3.05%

C/C(=C(/C)c1cc[n+](C)cc1)c1cc[n+](C)cc1
inactive: [2] 60.6% | [3] 67% | [4] 44.4% | [5] 56.3% | [6] 68.5%
active: [1] 74.4%

CC1=C(c2ccc(C)cc2)NC(=S)C(C)C(c2ccc(C)cc2)=N1 (configuration not stated)
inactive: [1] -11.2% | [2] -24.6% | [3] 15.3% | [4] 8.15% | [5] 0.95% | [6] 19.8%

CCCCCCCCCCCCCCCC(=O)N(CCCC)CCCC
inactive: [1] 3.55% | [2] 5.7% | [3] -4.05% | [4] 11.9% | [5] 3.4% | [6] 8.85%

CCOC(=O)c1c(-c2ccccc2)csc1NC(=O)CN1CCCCC1
inactive: [1] 28.6% | [2] 8.8% | [3] 14.7% | [4] 6.55% | [5] 17.9% | [6] 24.7%

Cc1nc(N)nc(C)c1N=Nc1cccc(Cl)c1
inactive: [1] 2.05% | [2] 11.6% | [3] 9.35% | [4] -32.8% | [5] 21.6% | [6] 3.85%

O=C1c2ccccc2C(=O)c2cc(N=Nc3c(O)ccc4ccccc34)ccc21
inactive: [1] 2.05% | [2] 35.9% | [3] -6% | [4] 4.25% | [5] 2.7% | [6] 2.1%

O=C(CCN1CCOCC1)Nc1ccc(F)cc1F
inactive: [1] -18.8% | [2] 3.35% | [3] -3.15% | [4] 7.25% | [5] -36.5% | [6] -6.1%

COC(=O)C1CC23CCCC12CC3 (configuration not stated)
inactive: [1] 21.6% | [2] -1.25% | [3] 2.3% | [4] -66.7% | [5] 8.05% | [6] -7.05%

COc1ccc(Nc2nc(C#N)c(N)s2)cc1
inactive: [1] 3.75% | [2] -12.6% | [3] -0.15% | [4] -0.2% | [5] -27% | [6] -9.5%

O=C(CCCC(=O)Nc1cccc([N+](=O)[O-])c1)CC(=O)c1ccc([N+](=O)[O-])cc1
inactive: [1] -2.7% | [2] -1.25% | [3] -8.2% | [4] -4.15% | [5] -14.6% | [6] 8%

C/C(=N\N=C(/C)c1ccc(O)cc1O)c1ccc(O)cc1O
inactive: [1] 13.7% | [2] 12.7% | [3] -3.5% | [4] 6.15% | [5] 6.75% | [6] -3.35%

CCCCC(CCCC)c1ccccn1
inactive: [1] -15.1% | [2] -10.9% | [3] 8.15% | [4] -18.2% | [5] 8.85% | [6] -14.4%

C[n+]1nc2ccccc2c(=Nc2ccccc2[N+](=O)[O-])[n-]1
inactive: [1] 10.3% | [2] -2.35% | [3] 22.7% | [4] 14.1% | [5] 8.5% | [6] -1.65%

O=C(O)CCSSCCC(=O)O
inactive: [1] 7.25% | [2] 6.5% | [3] 10.8% | [4] -1.65% | [5] -4.1% | [6] 10.8%

Nc1nc(-c2ccncc2)cc(-c2cc(-c3ccncc3)nc(N)n2)n1
inactive: [1] -7.7% | [2] -0.25% | [3] -8.65% | [4] -21.9% | [5] -12.3% | [6] 10.3%

O=C(C[n+]1csc2ccccc21)c1ccc(I)cc1
inactive: [1] -15.3% | [2] -0.65% | [3] -9.15% | [4] -12.8% | [5] -4.8% | [6] 20.4%

Nc1cn(C2CC(O)C(CO)O2)c(=O)[nH]c1=O (configuration not stated)
inactive: [1] 0% | [2] -1.9% | [3] -2.5% | [4] 1% | [5] -4.4% | [6] -9.05%

c1ccc(C2(c3ccccc3)c3ccccc3-c3ccccc32)cc1
inactive: [1] -16.2% | [2] 17.4% | [3] 20.3% | [4] -17.9% | [5] -26.9% | [6] 2.2%

O=C(C[n+]1csc2ccccc21)c1ccc(-c2ccccc2)cc1
inactive: [1] 18.1% | [2] 9.8% | [3] -11.9% | [4] -3.05% | [5] 11.6% | [6] 4.85%

OCCN(CCO)c1nc(N(CCO)CCO)nc(N(CCO)CCO)n1
inactive: [1] 19.8% | [2] 16.4% | [3] 20.2% | [4] 31.5% | [5] 17.2% | [6] 19.6%

O=C(OCC(COC(=O)c1ccccc1)OC(=O)c1ccccc1)c1ccccc1
inactive: [1] -7.15% | [2] 2.15% | [3] 8.8% | [4] -24.6% | [5] 38.8% | [6] 0.65%

CC(=O)Oc1ccc(C(=O)c2ccc(OC(C)=O)cc2)cc1
inactive: [1] -7.5% | [2] -16.6% | [3] 6.25% | [4] -22.4% | [5] -4.45% | [6] 22.2%

O=C(OCC(Cl)(Cl)Cl)N1[C@H]2C3=C(CCC3)[C@@H]([C@H]3O[C@H]32)N1C(=O)OCC(Cl)(Cl)Cl
inactive: [1] -38.8% | [2] -8.35% | [3] -1.9% | [4] 20.7% | [5] 10% | [6] 2.3%

Cc1sc2nc3n(c(=O)c2c1C)N=C(c1ccccc1)CS3
inactive: [1] -29.4% | [2] -11.8% | [3] -33.3% | [4] 11.1% | [5] -31.4% | [6] -17.2%

COc1ccc(C2CC(C)(O)Oc3cc4c(cc32)OCO4)cc1 (configuration not stated)
inactive: [1] 47.5% | [2] 26.3% | [3] 13.7% | [4] 43.6% | [5] 44.9% | [6] 27.1%

CC(=O)/C=C/c1ccc(C)cc1
inactive: [1] 27.1% | [2] 9.9% | [3] 8.75% | [4] 4.15% | [5] 20.6% | [6] 10.7%

N#CNc1ccccc1
inactive: [1] 0.05% | [2] 6.15% | [3] -12.2% | [4] -8.8% | [5] 5.15% | [6] 3.45%

CC1=C(O)c2cn(C)cc2C(=O)C1=O
inactive: [1] 26.1% | [2] 24.9% | [3] 18% | [4] 26.6% | [5] 31.9% | [6] 28.3%

CCOC1(OCC)C(=O)N(c2ccc(Cl)c(Cl)c2)C(=O)N1c1ccc(Cl)c(Cl)c1
inactive: [1] 39.2% | [2] 1.4% | [3] -5.6% | [4] 7.5% | [5] -3.65% | [6] -0.45%

CCCc1nc(CCC)nc(CCC)n1
inactive: [1] -13.8% | [2] -5.35% | [3] -10.2% | [4] -6.5% | [5] 5.55% | [6] -14.7%

ClC(Cl)(Cl)CC(Br)c1ccccc1 (configuration not stated)
inactive: [1] -1.55% | [2] -8.8% | [3] 7.55% | [4] -22.9% | [5] -6.9% | [6] 2.25%

CC(=O)c1ccncc1
inactive: [1] -38.2% | [2] -0.7% | [3] 6.65% | [4] -27.4% | [5] -1.6% | [6] 20.6%

CC(=O)OC(CCN(C)C)c1ccccc1 (configuration not stated)
inactive: [1] -1.35% | [2] -7.5% | [3] 0.6% | [4] -34.1% | [5] 24% | [6] -5.45%

Oc1ccc2nccnc2c1
inactive: [1] 10.1% | [2] 1.6% | [3] 10.2% | [4] -1.6% | [5] 3.6% | [6] 13.1%

C/C(CCN(C)C)=N\OC(=O)c1ccccc1
inactive: [1] -12.2% | [2] -25.9% | [3] -33.2% | [4] -6.65% | [5] -6.95% | [6] -26.9%

O=C(OCc1ccccc1)/C(c1ccccc1)=[N+]1/C(=S)Nc2ccc([N+](=O)[O-])cc21
inactive: [1] 3% | [2] -5% | [3] 1.6% | [4] 3.8% | [5] 13.9% | [6] 7.9%

C1CC2(C34CCC(CC3)C4)CCC1C2
inactive: [1] -5.15% | [2] 1.45% | [3] 14.2% | [4] 7.55% | [5] 7.1% | [6] -2.6%

CCCCn1c(=S)[nH]c2c(=O)n(C)c(=O)n(C)c21
inactive: [1] 4.95% | [2] 4.3% | [3] 7.55% | [4] -14.4% | [5] -7.35% | [6] 4%

O=C(CO)c1ccc([N+](=O)[O-])cc1
inactive: [1] 16.8% | [2] 34.3% | [3] 1.85% | [4] 7.5% | [5] 13.4% | [6] 40.4%
